Results as given in PubChem BioAssay (EPA / NIEHS).
Calls of active or inactive are those of the source. Rule for the calls: active = hit-call score of the fitted dose curve at least 0.9, where 1 is the maximum; inactive = score below 0.9.

How the values were obtained:
[1] = BSK_hDFCGF_SRB: Viability Assessment in the BioMAP Diversity Plus: hDFCGF Assay (AID 2283061); details: primary human foreskin fibroblasts;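 note: cells exposed to compound for 24 h before the read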
Outline: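 Human foreskin primary fibroblasts were treated with compound and assessed 24 h after dosing. Total protein was measured by sulforhodamine B staining (0.1% SRB after 10% TCA fixation, 560 nm read) as a cytotoxicity marker, with bidirectional fitting against DMSO baseline.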

[2] = read-out: TIMP metallopeptidase inhibitor 1 (TIMP1), TIMP1 (gene 7076); assay: BSK_hDFCGF_TIMP1: BioMAP Diversity Plus: hDFCGF Assay for TIMP metallopeptidase inhibitor 1 (TIMP1) Biomarker Activity (AID 2283062); details: primary human foreskin fibroblasts; actives raise or lower the signal
Outline: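 Primary human foreskin fibroblasts in the hDFCGF system were dosed with compound for 24 h, then TIMP-1 was measured by ELISA. Activity was fitted bidirectionally relative to DMSO control; parallel SRB staining assessed cytotoxicity.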

[3] = read-out: Matrix Metallopeptidase 1 (MMP1), MMP1 (gene 4312); assay: BSK_hDFCGF_MMP1: BioMAP Diversity Plus: hDFCGF Assay for Matrix Metallopeptidase 1 (MMP1) Biomarker Activity (AID 2283064); details: primary human foreskin fibroblasts; actives raise or lower the signal
Outline: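 ELISA read-out of MMP1 from human foreskin fibroblasts (primary skin cells), 24 h post-dose. Gain or loss of signal was fitted bidirectionally versus DMSO negative control; cytotoxicity was checked by SRB in parallel cultures.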

[4] = read-out: Vascular cell adhesion molecule 1 (VCAM1), VCAM1 (gene 7412); assay: BSK_hDFCGF_VCAM1: BioMAP Diversity Plus: hDFCGF Assay for Vascular cell adhesion molecule 1 (VCAM1) Biomarker Activity (AID 2283065); details: primary human foreskin fibroblasts; actives raise or lower the signal;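 for AC50: VCAM-1 protein level quantified by ELISA after 24 h chemical exposure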
Outline: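 Primary human foreskin fibroblasts (hDFCGF system) were dosed with chemical and VCAM-1 was measured by ELISA 24 h later. Bidirectional curve fitting used DMSO as negative control and activity baseline.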

[5] = read-out: Plasminogen activator inhibitor-1 (PAI1), SERPINE1 (gene 5054); assay: BSK_hDFCGF_PAI1: BioMAP Diversity Plus: hDFCGF Assay for Plasminogen activator inhibitor-1 (PAI1) Biomarker Activity (AID 2283066); details: primary human foreskin fibroblasts; actives raise or lower the signal
Outline: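 ELISA readout of PAI-1 from primary human skin fibroblast cultures, 24 h after compound addition. Gain or loss of signal was fitted bidirectionally against DMSO baseline.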

[6] = read-out: Intercellular Adhesion Molecule 1 (ICAM1), ICAM1 (gene 3383); assay: BSK_KF3CT_ICAM1: BioMAP Diversity Plus: KF3CT Assay for Intercellular Adhesion Molecule 1 (ICAM1) Biomarker Activity (AID 2283067); details: primary human keratinocytes with fibroblasts; actives raise or lower the signal
Outline: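 Human keratinocyte plus foreskin fibroblast primary co-culture was exposed to chemical for 24 h. ICAM-1 was then quantified by ELISA, and the data were fit bidirectionally against DMSO as the negative control and baseline.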

[7] = read-out: Interferon-gamma inducible Protein 10 (IP10), CXCL10 (gene 3627); assay: BSK_KF3CT_IP10: BioMAP Diversity Plus: KF3CT Assay for Interferon-gamma inducible Protein 10 (IP10) Biomarker Activity (AID 2283068); details: primary human keratinocytes with fibroblasts; actives raise or lower the signal
Outline: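 In a primary skin co-culture of keratinocytes and fibroblasts, IP-10 is quantified by ELISA at 24 h after dosing. SRB staining of parallel wells monitors overt toxicity. Curves are fitted both directions against DMSO.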

[8] = BSK_KF3CT_SRB: Viability Assessment in the BioMAP Diversity Plus: KF3CT Assay (AID 2283069); details: primary human keratinocytes with fibroblasts
Outline: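 SRB read-out at 560 nm (0.1% stain, TCA-fixed cells) gauges overt cytotoxicity in a human skin keratinocyte–fibroblast co-culture 24 h post-dosing. Signal change was fitted bidirectionally relative to DMSO control.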

[9] = read-out: Interleukin-1 alpha (IL1a), IL1A (gene 3552); assay: BSK_KF3CT_IL1a: BioMAP Diversity Plus: KF3CT Assay for Interleukin-1 alpha (IL1a) Biomarker Activity (AID 2283070); details: primary human keratinocytes with fibroblasts; actives raise or lower the signal
Outline: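 Primary skin co-culture (keratinocytes, foreskin fibroblasts), 24 h exposure; ELISA for IL-1a; bidirectional curve fit vs DMSO.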

[10] = read-out: TIMP metallopeptidase inhibitor 2 (TIMP2), TIMP2 (gene 7077); assay: BSK_KF3CT_TIMP2: BioMAP Diversity Plus: KF3CT Assay for TIMP metallopeptidase inhibitor 2 (TIMP2) Biomarker Activity (AID 2283071); details: primary human keratinocytes with fibroblasts; actives raise or lower the signal
Outline: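 ELISA readout of TIMP-2 in keratinocyte plus foreskin fibroblast co-cultures (human skin primary cells), 24 h post-dose. Gain or loss of signal fitted relative to DMSO.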

[11] = read-out: Transforming growth factor beta 1 (TGFb1), TGFB1 (gene 7040); assay: BSK_KF3CT_TGFb1: BioMAP Diversity Plus: KF3CT Assay for Transforming growth factor beta 1 (TGFb1) Biomarker Activity (AID 2283072); details: primary human keratinocytes with fibroblasts; actives raise or lower the signal
Outline: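 Read-out: ELISA for TGF-b1 in keratinocyte/foreskin fibroblast human skin co-culture, 24 h after dosing; bidirectional curve fit vs DMSO baseline; gain or loss of signal scored.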

[12] = read-out: C-C motif chemokine 2 (Homo sapiens) (UniProt P13500); assay: BSK_KF3CT_MCP1: BioMAP Diversity Plus: KF3CT Assay for Monocyte Chemoattractant Protein 1 (MCP1/CCL2) Biomarker Activity (AID 2283073); details: primary human keratinocytes with fibroblasts; actives raise or lower the signal
Outline: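 Human keratinocyte plus foreskin fibroblast primary co-culture exposed to chemical for 24 h. MCP-1 levels measured by ELISA. Bidirectional curve fitting relative to DMSO negative control as baseline.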

[13] = read-out: Matrix Metallopeptidase 9 (MMP9), MMP9 (gene 4318); assay: BSK_KF3CT_MMP9: BioMAP Diversity Plus: KF3CT Assay for Matrix Metallopeptidase 9 (MMP9) Biomarker Activity (AID 2283074); details: primary human keratinocytes with fibroblasts; actives raise or lower the signal;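 for AC50: MMP9 protein level quantified by ELISA in the co-culture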
Outline: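 ELISA read-out of MMP-9 at 24 h post-dosing in a co-culture of human skin keratinocytes and foreskin fibroblasts. Gain or loss of signal was fitted in both directions against DMSO.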

[14] = read-out: urokinase plasminogen activator (uPA), PLAU (gene 5328); assay: BSK_KF3CT_uPA: BioMAP Diversity Plus: KF3CT Assay for urokinase plasminogen activator (uPA) Biomarker Activity (AID 2283075); details: primary human keratinocytes with fibroblasts; actives raise or lower the signal
Outline: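 Skin co-culture (keratinocytes + foreskin fibroblasts), human primary; 24 h post-dose; uPA by ELISA; gain/loss fit vs DMSO baseline.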

[15] = read-out: E-selectin (Homo sapiens) (UniProt P16581); assay: BSK_LPS_Eselectin: BioMAP Diversity Plus: LPS Assay for Eselectin Biomarker Activity (AID 2283077); details: primary human HUVEC with PBMC; actives raise or lower the signal
Outline: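 Human umbilical vein endothelial cells co-cultured with peripheral blood mononuclear cells under LPS stimulation; E-selectin measured by ELISA 24 h after chemical dosing. Activity fitted bidirectionally against DMSO as negative control and baseline.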

[16] = read-out: Interleukin-8 (IL8), CXCL8 (gene 3576); assay: BSK_LPS_IL8: BioMAP Diversity Plus: LPS Assay for Interleukin-8 (IL8) Biomarker Activity (AID 2283078); details: primary human HUVEC with PBMC; actives raise or lower the signal
Outline: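 Human umbilical vein endothelial cells co-cultured with PBMC were stimulated with LPS; IL-8 levels were measured by ELISA 24 h after chemical dosing. Activity was fitted bidirectionally against DMSO as negative control and baseline.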

[17] = BSK_LPS_SRB: Viability Assessment in the BioMAP Diversity Plus: LPS Assay (AID 2283079); details: primary human HUVEC with PBMC;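 note: total protein by sulforhodamine B absorbance as a cytotoxicity measure; measured one day after compound addition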
Outline: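 Human umbilical vein endothelial cells co-cultured with PBMC (LPS system) were dosed for 24 h. Total protein was stained with 0.1% sulforhodamine B after 10% TCA fixation, read at 560 nm, and fitted bidirectionally against DMSO baseline.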

CD40, CD40 (gene 958) = assay: BSK_LPS_CD40: BioMAP Diversity Plus: LPS Assay for CD40 Biomarker Activity (AID 2283076); details: primary human HUVEC with PBMC; actives raise or lower the signal
Outline: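 Primary human umbilical vein endothelial cells co-cultured with peripheral blood mononuclear cells, LPS-stimulated, were dosed with chemical and read 24 h later. CD40 levels were measured by ELISA and fitted bidirectionally against DMSO as negative control and baseline.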

[18] = read-out: Interleukin-1 alpha (IL1a), IL1A (gene 3552); assay: BSK_LPS_IL1a: BioMAP Diversity Plus: LPS Assay for Interleukin-1 alpha (IL1a) Biomarker Activity (AID 2283080); details: primary human HUVEC with PBMC; actives raise or lower the signal
Outline: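 Human umbilical vein endothelial cells co-cultured with peripheral blood mononuclear cells were LPS-stimulated and exposed to test chemicals for 24 h. IL-1 alpha was quantified by ELISA, with bidirectional curve fitting against DMSO as the negative control and baseline.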

[19] = read-out: Monokine induced gamma interferon (MIG), CXCL9 (gene 4283); assay: BSK_hDFCGF_MIG: BioMAP Diversity Plus: hDFCGF Assay for Monokine induced gamma interferon (MIG) Biomarker Activity (AID 2283063); details: primary human foreskin fibroblasts; actives raise or lower the signal
Outline: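 ELISA read-out of MIG from primary human dermal fibroblasts 24 h post-dosing. Gain or loss of signal fitted bidirectionally, DMSO as baseline.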

Sequence of E-selectin (Homo sapiens) (P16581 whole entry, looked up): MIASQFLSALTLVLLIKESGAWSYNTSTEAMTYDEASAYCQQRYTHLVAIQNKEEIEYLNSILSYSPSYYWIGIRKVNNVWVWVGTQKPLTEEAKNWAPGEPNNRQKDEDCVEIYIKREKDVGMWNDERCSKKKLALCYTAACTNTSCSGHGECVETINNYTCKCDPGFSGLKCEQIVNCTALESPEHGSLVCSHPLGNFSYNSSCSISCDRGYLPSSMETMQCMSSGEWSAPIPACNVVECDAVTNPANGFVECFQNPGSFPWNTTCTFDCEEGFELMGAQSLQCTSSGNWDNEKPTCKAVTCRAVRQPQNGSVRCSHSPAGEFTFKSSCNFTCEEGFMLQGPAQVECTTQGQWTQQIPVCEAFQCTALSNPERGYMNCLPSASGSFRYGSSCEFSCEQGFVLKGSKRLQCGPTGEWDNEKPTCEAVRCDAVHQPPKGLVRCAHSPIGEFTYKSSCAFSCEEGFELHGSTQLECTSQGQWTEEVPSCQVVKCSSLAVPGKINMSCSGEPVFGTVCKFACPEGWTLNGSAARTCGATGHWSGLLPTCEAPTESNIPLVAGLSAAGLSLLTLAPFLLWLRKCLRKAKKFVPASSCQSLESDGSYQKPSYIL

## O=C(O)C[C@H](O)C[C@H](O)/C=C/c1c(C2CC2)nc2ccccc2c1-c1ccc(F)cc1
[1]
  outcome: inactive
[2]
  outcome: inactive
[3]
  outcome: inactive
[4]
  outcome: inactive
[5]
  AC50: 2.96 µM (active)
[6]
  outcome: inactive
[7]
  outcome: inactive
[8]
  outcome: inactive
[9]
  outcome: inactive
[10]
  outcome: inactive
[11]
  outcome: inactive
[12]
  outcome: inactive
[13]
  outcome: inactive
[14]
  outcome: inactive
[15]
  AC50: 0.0822 µM (active)
[16]
  AC50: 0.992 µM (active)
[17]
  AC50: 0.256 µM (active)

## CC(=O)/C=C/C1=C(C)CCCC1(C)C
[1]
  outcome: inactive
[2]
  outcome: inactive
[3]
  outcome: inactive
[4]
  outcome: inactive
[5]
  outcome: inactive
[6]
  outcome: inactive
[7]
  outcome: inactive
[8]
  outcome: inactive
[9]
  outcome: inactive
[10]
  outcome: inactive
[11]
  outcome: inactive
[12]
  outcome: inactive
[13]
  outcome: inactive
[14]
  outcome: inactive
CD40, CD40 (gene 958)
  outcome: inactive
[15]
  outcome: inactive
[16]
  outcome: inactive
[17]
  outcome: inactive
[18]
  outcome: inactive

## CCc1c(C)cc(N)c(CC)c1N
[1]
  outcome: inactive
[2]
  outcome: inactive
[3]
  outcome: inactive
[4]
  outcome: inactive
[5]
  outcome: inactive
[6]
  outcome: inactive
[7]
  outcome: inactive
[8]
  outcome: inactive
[9]
  AC50: 1.94 µM (active)
[10]
  outcome: inactive
[11]
  outcome: inactive
[12]
  outcome: inactive
[13]
  outcome: inactive
[14]
  outcome: inactive
CD40, CD40 (gene 958)
  outcome: inactive
[15]
  outcome: inactive
[16]
  outcome: inactive
[17]
  outcome: inactive
[18]
  outcome: inactive

## CC(C)(COC(=O)c1ccccc1)COC(=O)c1ccccc1
[1]
  AC50: 31.5 µM (active)
[2]
  AC50: 34.3 µM (active)
[3]
  outcome: inactive
[4]
  AC50: 16.1 µM (active)
[5]
  AC50: 32.9 µM (active)
[6]
  outcome: inactive
[7]
  outcome: inactive
[8]
  outcome: inactive
[9]
  outcome: inactive
[10]
  outcome: inactive
[11]
  outcome: inactive
[12]
  outcome: inactive
[13]
  outcome: inactive
[14]
  outcome: inactive
[15]
  outcome: inactive
[16]
  outcome: inactive
[17]
  AC50: 31.3 µM (active)
[18]
  outcome: inactive

## Cc1ccc2n[nH]nc2c1
[1]
  outcome: inactive
[2]
  outcome: inactive
[3]
  outcome: inactive
[4]
  outcome: inactive
[5]
  outcome: inactive
[6]
  outcome: inactive
[7]
  outcome: inactive
[8]
  outcome: inactive
[9]
  outcome: inactive
[10]
  outcome: inactive
[11]
  outcome: inactive
[12]
  outcome: inactive
[13]
  outcome: inactive
[14]
  outcome: inactive
CD40, CD40 (gene 958)
  outcome: inactive
[15]
  outcome: inactive
[16]
  outcome: inactive
[17]
  outcome: inactive
[18]
  outcome: inactive

## CCCCCCCCCC=O
[1]
  outcome: inactive
[2]
  outcome: inactive
[19]
  outcome: inactive
[3]
  outcome: inactive
[4]
  outcome: inactive
[5]
  outcome: inactive
[6]
  outcome: inactive
[7]
  AC50: 11.9 µM (active)
[8]
  outcome: inactive
[9]
  outcome: inactive
[10]
  outcome: inactive
[11]
  outcome: inactive
[12]
  outcome: inactive
[13]
  outcome: inactive
[14]
  outcome: inactive
[15]
  outcome: inactive
[16]
  outcome: inactive
[17]
  outcome: inactive
[18]
  outcome: inactive

## CCCCC/C=C/C=C/C=O
[1]
  AC50: 12.7 µM (active)
[2]
  AC50: 12.7 µM (active)
[3]
  AC50: 20 µM (active)
[4]
  AC50: 6.87 µM (active)
[5]
  AC50: 8.82 µM (active)
[6]
  AC50: 29.3 µM (active)
[7]
  AC50: 29.4 µM (active)
[8]
  AC50: 32.6 µM (active)
[9]
  AC50: 29.5 µM (active)
[10]
  AC50: 24.3 µM (active)
[11]
  AC50: 9.27 µM (active)
[12]
  AC50: 32.5 µM (active)
[13]
  AC50: 26.8 µM (active)
[14]
  AC50: 31.4 µM (active)
[15]
  AC50: 34.1 µM (active)
[16]
  AC50: 32.6 µM (active)
[17]
  AC50: 29.7 µM (active)
[18]
  AC50: 29.2 µM (active)
